Screens: PubChem, National Center for Advancing Translational Sciences (NCATS)
Pol beta inh – inhibitors of human DNA polymerase beta; AID 485314; Potency, µM (highest dose often 114 µM), inactives show at the top dose activity change, negative = inhibition, usual class: inhibitors; hit rate 1.3% among 340,000; P06746; Pol beta primer extension/strand displacement, fluorescence kinetic; note: potency is the fitted concentration of half-maximal effect; % is set by controls: 0 for no effect and ±100 for the full control effect
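10 nM enzyme + cpd, 15 min RT; start with substrate 50 nM final; read 0 min and after 10 min RT. Corrected, normalized data; 4-parameter Hill curve fit.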
PI5P4K alpha inh – blocks human PI5P4K alpha kinase activity; P48426; PI5P4Kalpha enzyme, ADP-Glo luminescence, 60 min; stronger effect = lower value; max response, %; hit rate 1.2% among 330,000; AID 652105; active = max response of -50% or lower; inconclusive = between -30% and -50%; inactive = -30% or higher; note: value at the top dose of about 77 µM; % is set by controls: 0 for no effect and ±100 for the full control effect
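Single end-point luminescence (ADP-Glo) quantified ADP from PI5P4Kalpha turnover; ATP 5 microM final, 1 h at RT, 0.1% CHAPS and 0.28 mM EGTA in HEPES pH 7.4.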
Pol iota inh – blocks human DNA polymerase iota activity; Q9UNA4; Pol iota fluorescent replication assay, 10 min; Potency, µM (top dose mostly 115 µM), inactives show top-dose activity, negative = inhibition, most hits filed as inhibitors; hit rate 1% among 390,000; AID 588590; note: potency is the fitted concentration of half-maximal effect
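Fluorescent replication assay read twice, at 0 min and 10 min after adding 50 nM (final) substrate. Enzyme (10 nM) and compounds were first incubated 15 min at room temperature; enzyme-free buffer wells were negative controls.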
Pol kappa inh – inhibitors of human DNA polymerase kappa. Q9UBT6. purified Pol kappa, fluorescent DNA synthesis assay, 10 min. Potency, µM (highest dose often 107 µM), inactives show top-dose activity, negative = inhibition, most hits filed as inhibitors. hit rate 0.53% among 400,000. AID 588579; note: potency is the fitted concentration of half-maximal effect; % is set by controls: 0 for no effect and ±100 for the full control effect
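Kinetic fluorescence screen: compound preincubated 15 min RT with 10 nM enzyme; 50 nM substrate (final) initiates; reads at 0/10 min.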
POLH inh – blocks human DNA polymerase eta activity. Q9Y253. recombinant Pol eta, fluorescent DNA replication assay. Potency, µM (highest dose often 114 µM), for inactives: at the top dose activity change, negative = inhibition, usual class: inhibitors. hit rate 1.2% among 390,000. AID 588591; note: potency is the fitted concentration of half-maximal effect; % is set by controls: 0 for no effect and ±100 for the full control effect
Target sequence (Q9Y253 whole entry, looked up): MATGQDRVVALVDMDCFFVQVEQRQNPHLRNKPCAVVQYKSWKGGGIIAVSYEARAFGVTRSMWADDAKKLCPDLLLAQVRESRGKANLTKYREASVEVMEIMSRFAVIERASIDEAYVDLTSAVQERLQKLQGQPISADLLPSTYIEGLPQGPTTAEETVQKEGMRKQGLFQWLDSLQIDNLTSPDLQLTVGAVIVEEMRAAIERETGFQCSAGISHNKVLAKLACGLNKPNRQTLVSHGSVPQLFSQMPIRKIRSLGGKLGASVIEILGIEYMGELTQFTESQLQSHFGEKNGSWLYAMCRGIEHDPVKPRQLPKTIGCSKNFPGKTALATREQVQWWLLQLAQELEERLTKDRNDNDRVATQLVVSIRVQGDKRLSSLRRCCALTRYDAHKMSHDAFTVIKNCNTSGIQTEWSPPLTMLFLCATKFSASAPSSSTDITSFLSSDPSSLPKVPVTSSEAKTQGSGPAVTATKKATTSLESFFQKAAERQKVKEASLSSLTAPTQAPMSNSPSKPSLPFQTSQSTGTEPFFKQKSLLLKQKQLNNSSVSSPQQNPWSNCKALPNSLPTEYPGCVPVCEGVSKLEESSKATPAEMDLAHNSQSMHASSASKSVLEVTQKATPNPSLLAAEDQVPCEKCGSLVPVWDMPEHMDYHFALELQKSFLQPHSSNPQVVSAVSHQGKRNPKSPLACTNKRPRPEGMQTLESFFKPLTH
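Pol eta at 10 nM preincubated with compounds 15 min at room temperature; reaction started with fluorescent substrate (50 nM final) and read kinetically at 0 and 10 min.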
PI4K2A block – PI4K2A (human) kinase inhibition. activity change, negative = inhibition, % at 76.9 µM. purified PI4K2A, ADP-Glo luminescence, 1 h; stronger effect = lower value. Q9BTU6. hit rate 0.13% among 420,000. AID 1346378; in the data active = activity change below about -50%; inconclusive = mostly about -30% to -49%;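 note: -100% = wells without enzyme as full effect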
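ADP-Glo luminescence measured ADP generated by PI4K2A enzyme (4 ug/mL before mixing) with 1.2 mM PI substrate (pre-mix) and 300 microM ATP (pre-mix). Tris pH7.5 buffer with MgCl2, Triton X-100; 1 h reaction at ambient temperature.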
* hit, by the source's call; ? = inconclusive; . = no result shown; [ ] = dose if it differs, or a comment. Most compounds without a hit are left out; they make up all but 2.8% or so of the library. Unless noted, calls come from the whole dose curve; as a rule, active = well fitted inhibition curve with a large enough effect; inconclusive = small, poorly fitted or top-dose-only effect, or another doubt; inactive = no such curve, though single readings can be large or run the other way.

SMILES	Pol beta inh	PI5P4K alpha inh	Pol iota inh	Pol kappa inh	POLH inh	PI4K2A block
COC(=O)[C@H](C(C)C)N1CCc2nnn(Cc3ccccc3)c2-c2cc(F)ccc2S1(=O)=O	.	.	.	.	.	5.9
Cc1ccc(S(=O)(=O)Cc2ccc(C(=O)N3CCN(Cc4ccccc4)CC3)o2)cc1	25.1µM*	.	.	.	.	.
S=c1[nH]nc(-c2cc(-c3ccccc3)n[nH]2)n1/N=C/c1c(Cl)cccc1Cl	14.1µM*	?	20µM*	?	79.4µM*	-1.0
O=C(COc1ncnc2sccc12)N1CCN(C(=O)c2ccco2)CC1	39.8µM*	?	20µM*	?	?	-11.9
COc1ccc2nc(N=Nc3ccc(O)c4ccccc34)sc2c1	44.7µM*	?	-1.6%	-27.7%	?	-0.2
O=C(c1ccccc1)c1cc(-c2ccccc2)on1	-0.1%	13.8	0.4%	-3.5%	-18.2%	-51.1*
O=C(NCCCN1CCCC1=O)c1ccc2c(=O)n(Cc3ccco3)c(=S)[nH]c2c1	31.6µM*	?	?	1.8%	-7.2%	-3.4
CC(C)(C)c1ccc(/C=N/Nc2nncn2N)cc1	-18.7%	-0.8	3.16µM*	-2.8%	-7.5%	-29.7
S=c1[nH]c2cc(Cl)c3cccnc3c2o1	-0.5%	-52.7*	44.0%	5.3%	-14.5%	-6.6
O=C(N/N=C/c1ccccc1Cl)c1nc2ccc([N+](=O)[O-])cc2c(=O)[nH]1	9.7%	?	10µM*	-0.1%	-8.7%	-1.0
CCOc1ccccc1CN1CCN(S(=O)(=O)CC)CC1	-0.9%	.	18.9%	-9.3%	3.2%	6.3
CCN(c1ccccc1)S(=O)(=O)c1cc(C(=O)OC(C)C(=O)Nc2ccc3c(c2)OCCO3)ccc1C (stereo not drawn)	10µM*	-27.4	?	?	?	-13.0
COc1cccc(/C=C2\SC(=S)N(C(C(=O)O)c3ccccc3)C2=O)c1OC (stereo not drawn)	29.1%	0.0	?	-22.2%	-1.9%	-3.1
COc1cc(OC)cc(C(=O)N2CCN(C(=O)COc3ccc4ccccc4c3)CC2)c1	13.2%	.	70.8µM*	-7.5%	-10.2%	-0.8
Cc1cc(=O)oc2cc(O[C@@H]3SC[C@@H](O)[C@H](O)[C@H]3O)ccc12	.	.	.	.	.	-0.5
Cc1c(NS(=O)(=O)c2cc(C(=O)NCCN(C)C)ccc2Cl)c(=O)n(-c2ccccc2)n1C	44.7µM*	-7.3	?	?	-25.7%	-0.1
O=C1CSC(=S)N1N=Cc1c(O)ccc2ccccc12	.	-73.1*	?	-23.0%	10.2%	-11.1
O=C1CSC(c2cccnc2)N1c1ccccc1 (stereo not drawn)	-1.7%	3.4	-3.9%	-15.5%	3.1%	-0.6
CCC(CC)C(=O)Nc1cccc(-c2nc3ncccn3c2C)c1	-21.2%	.	2.1%	1.0%[60.1 µM]	-15.4%	4.9
CCOC(=O)N1CCC(NC(=O)c2cnn(-c3ccc(C)cc3)c2-n2cccc2)CC1	-13.0%	.	-7.5%	-19.2%	-2.2%	-5.7
Cc1ccc(S(=O)(=O)c2ccc([N+](=O)[O-])o2)cc1	.	5.9	17.8µM*	-12.1%	9.3%	-11.4
COc1cccc2sc(Nc3nnc(-c4cccs4)o3)nc12	1.0%	-1.1	-2.9%	-12.1%	-11.4%	0.6
CC(=O)Nc1ccc(NC(=O)CN2C(=O)CCc3cc(S(=O)(=O)N4CCCCC4)ccc32)cc1	-0.8%	.	11.7%	-10.6%[60.1 µM]	-4.3%	-3.9
Cc1cc(=O)oc2cc(OCc3ccc(C(=O)N4CCN(c5ccc([N+](=O)[O-])cc5)CC4)cc3)ccc12	13.9%	-23.5	-12.5%	-6.0%[60.1 µM]	15.2%	-5.0
Cc1ccc(NC(=O)c2ccc([N+](=O)[O-])o2)c(C)c1	-1.0%	6.9	-1.0%	-8.2%	19.0%	-3.3
O=C(Nc1ccc(OC(F)F)cc1)c1nc(S(=O)(=O)Cc2ccccc2F)ncc1Cl	.	.	9.0%	-6.1%	.	.
